# Inconclusive results are not listed. The source made the active and inactive calls. Calls come from the whole dose curve; as a rule, active = well fitted curve in the direction sought with a large enough effect; inconclusive = small, poorly fitted or top-dose-only effect, or another doubt; inactive = no such curve, though single readings can be large; an effect the other way counts as inactive or inconclusive.
# Assay: Primary qHTS for inhibitors of nuclear receptor binding SET domain protein 2 (NSD2) in an isogenic RCH-ACV NSD2 p.E1099K mutant (9B) (AID 1645876)
# Settings: RCH-ACV NSD2 E1099K (9B) viability, CellTiter-Glo, 72 h; series mostly up to 44.9 µM; activity change, negative = viability loss: at the top concentration
# % is set by controls: 0 for no effect and ±100 for the full control effect; potency is the fitted concentration of half-maximal effect.
# Note: nearly all actives have a fitted effect of over 70% in size.
Structure (SMILES),"activity change, negative = viability loss",outcome,Potency
CCC1(c2cnc[nH]2)Cc2ccccc2C1,-19.1% (inactive),,
Nc1ccc(O)cc1,2.07% (inactive),,
Cn1c(=O)c2c(ncn2CC(=O)O)n(C)c1=O,,inactive,
CCCCC(CC)COC(=O)c1ccccc1C(=O)O (configuration not stated),-9.16% [at 91.9 µM] (inactive),,
CCCC(=O)O[C@]1(C(=O)COC(=O)CC)CC[C@H]2[C@@H]3CCC4=CC(=O)CC[C@]4(C)[C@H]3[C@@H](O)C[C@@]21C,-21.4% [at 17.3 µM] (inactive),,
Nc1c[n+](N2CCOCC2)no1,9.42% (inactive),,
C=C(C)C(=O)OCC(O)CO (configuration not stated),-1.39% (inactive),,
Cc1ccc(-c2ccccc2C#N)cc1,-21.6% (inactive),,
CC(C)C(=O)Nc1cccc(C(F)(F)F)c1,-23.5% (inactive),,
O=C(c1cc(O)c(O)c(O)c1)c1ccc(O)c(O)c1O,,,2.37 µM (active)
CC(=O)OC[C@H]1O[C@@H](OC(C)=O)[C@H](OC(C)=O)[C@@H]1OC(C)=O,4.87% (inactive),,
CC(C)CCCC(C)NCCC(C)C (configuration not stated),-2.31% (inactive),,
CC[N+](CC)(CC)CCOC(=O)C(C1CCCC1)C1CCCC1,,,21.1 µM (active)
COC(=O)c1c(Cl)c(Cl)c(C(=O)OC)c(Cl)c1Cl,-3.06% [at 91.9 µM] (inactive),,
O=C1Nc2ccccc2C1(c1ccc(O)cc1)c1ccc(O)cc1,,,21.1 µM (active)
OC1(c2ccccc2)CCNCC1,-4.85% (inactive),,
O=P(O)(O)OCC(O)CO (configuration not stated),,inactive,
COC(=O)c1cc(Cl)ccc1OC,-8.45% (inactive),,
O=C(O)Cn1cnnn1,6.24% (inactive),,

Structure (SMILES),"activity change, negative = viability loss",outcome,Potency
Cc1nc([N+](=O)[O-])cn1-c1ccc([N+](=O)[O-])cc1,4.54% (inactive),,
COc1ccc2c(c1)CCCC2=O,3.53% (inactive),,
CCOC(=O)C(=O)c1csc(NC=O)n1,-1.17% (inactive),,
CCCC(CCC)(C(=O)OCC)C(=O)OCC,-11.9% (inactive),,
CCOC(=O)C(=O)CCCCCCl,,inactive,
COc1ccccc1N1CCN(CC(O)COc2cc(OC)c(OC)c(OC)c2)CC1 (configuration not stated),,inactive,
O=C1CC(c2ccc(Cl)cc2)CC(=O)N1,-0.332% (inactive),,
CN1CC[C@H](c2c(O)cc(O)c3c(=O)cc(-c4ccccc4Cl)oc23)[C@H](O)C1,,,0.0211 µM (active)
CN=C(N)NC(=O)Nc1c(C)cccc1C,,inactive,
CC1CC(=O)NN=C1c1ccc(NCC(C)(C)NCC(O)COc2cc(Cl)ccc2C#N)cc1 (configuration not stated),-11.9% (inactive),,
COC(=O)c1ccc(NC(C)=O)cc1OC,0.594% (inactive),,
Cc1cc(OCCOCC[N+](C)(C)Cc2ccccc2)ccc1C(C)(C)CC(C)(C)C,,,1.19 µM (active)
CC(CCc1ccc2c(c1)OCO2)NN (configuration not stated),,inactive,
C#Cc1ccc(-c2ccccc2F)cc1,-2.17% (inactive),,
OCc1c[nH]c2ccccc12,,,24.3 µM (active)
CCCC(=O)Nc1ccc(O)c(C(C)=O)c1,2.65% (inactive),,
CCc1cc2cc(OC)c(OC)cc2c(Cc2ccccc2)n1,,,23.7 µM (active)
O=C1c2ccccc2CCc2ccccc21,6.12% (inactive),,

# Assay: Primary qHTS for inhibitors of nuclear receptor binding SET domain protein 2 (NSD2) in an RCH-ACV wild type WT cells (2C) (AID 1645877)
# Settings: RCH-ACV (leukaemia line) NSD2 WT (2C) viability, CellTiter-Glo, 72 h; series mostly up to 44.9 µM; activity change, negative = cell killing: at the top concentration
Structure (SMILES),"activity change, negative = cell killing",Potency,outcome
Nc1ccc(O)cc1,1.82% (inactive),,
C=C(C)C(=O)OCC(O)CO (configuration not stated),-5.72% (inactive),,
O=C(c1cc(O)c(O)c(O)c1)c1ccc(O)c(O)c1O,,13.3 µM (active),
CC(=O)OC[C@H]1O[C@@H](OC(C)=O)[C@H](OC(C)=O)[C@@H]1OC(C)=O,6.73% (inactive),,
CC(C)CCCC(C)NCCC(C)C (configuration not stated),-4.87% (inactive),,
OC1(c2ccccc2)CCNCC1,1.27% (inactive),,
CCOC(=O)C(=O)c1csc(NC=O)n1,,,inactive
O=C1CC(c2ccc(Cl)cc2)CC(=O)N1,,,inactive
CC1CC(=O)NN=C1c1ccc(NCC(C)(C)NCC(O)COc2cc(Cl)ccc2C#N)cc1 (configuration not stated),-19.4% (inactive),,
C#Cc1ccc(-c2ccccc2F)cc1,5.81% (inactive),,
